Reference: PubChem BioAssay (NCI)
Compounds without any hit were thinned out: in the full panel of roughly 79,000, 15% have a hit. A number with no mark means an inactive call. Activity calls are given as the source filed them. No stated cut-off is given here; in the data, active means growth inhibition above about 70%; inactive means the rest.

Columns and labels:
[1] = NCI Yeast Anticancer Drug Screen. Data for the rad52 strain (AID 147);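 further: 0% = growth of vehicle-treated control cultures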; conditions: S. cerevisiae rad52 mutant growth inhibition, hits give high values
Method in brief: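 The repair-mutant yeast strain was incubated with compounds, then growth was read and inhibition derived relative to vehicle.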

[2] = NCI Yeast Anticancer Drug Screen. Data for the wt1 strain (AID 149);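 further: 0% = growth of vehicle-treated wt1 cultures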; conditions: S. cerevisiae wt1 strain (SPY 50644) growth inhibition, hits give high values
Method in brief: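 The wt1 strain was treated with compounds, and growth was compared with vehicle-treated cultures to give inhibition.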

[3] = NCI Yeast Anticancer Drug Screen. Data for the rad50EPP+ strain (AID 151);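 further: 0% = growth of vehicle-treated control cultures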; conditions: S. cerevisiae rad50 mutant strain, hits give high values
Method in brief: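 Vehicle-normalised growth inhibition; rad50EPP+ yeast strain, altered in DNA damage repair, compound-treated.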

[4] = NCI Yeast Anticancer Drug Screen. Data for the mgt1 strain (AID 153); conditions: S. cerevisiae mgt1 mutant growth inhibition, hits give high values
Method in brief: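 Vehicle-normalized growth inhibition is determined in mgt1 yeast, a strain selected for a defined alteration in DNA repair or cell cycle control.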

[5] = NCI Yeast Anticancer Drug Screen. Data for the rad50 strain (AID 155);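 further: 0% = growth of vehicle-only cultures of the same strain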; conditions: S. cerevisiae rad50 strain growth inhibition, hits give high values
Method in brief: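 Cells are treated with compound, grown, and their growth is then scored against vehicle-only cultures of the same repair-deficient yeast strain.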

[6] = NCI Yeast Anticancer Drug Screen. Data for the mec2-1 strain (AID 157); conditions: S. cerevisiae mec2-1 strain, hits give high values
Method in brief: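 Mutant yeast (mec2-1) grown with compound; growth inhibition relative to vehicle control reported.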

[7] = NCI Yeast Anticancer Drug Screen. Data for the rad14 strain (AID 159);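 further: 0% = growth of vehicle-treated control cultures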; conditions: S. cerevisiae rad14 strain growth inhibition, hits give high values
Method in brief: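 Readout: yeast growth inhibition, referenced to vehicle-only cultures. Strain bears a defined alteration in DNA damage repair.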

[8] = NCI Yeast Anticancer Drug Screen. Data for the sgs1 mgt1 strain (AID 161);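 further: 0% = growth of cultures given vehicle only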; conditions: S. cerevisiae sgs1 mgt1 strain, hits give high values
Method in brief: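 Yeast cells carrying a defined DNA-repair defect were exposed to test compounds. Growth inhibition was measured relative to vehicle-treated controls.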

[9] = NCI Yeast Anticancer Drug Screen. Data for the CLN2oe strain (AID 163);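 further: 0% = growth of vehicle-only control cultures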; conditions: S. cerevisiae CLN2oe strain, hits give high values
Method in brief: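 Compounds are applied to yeast harbouring a defined cell-cycle control change; reduced growth compared with vehicle-treated controls gives the value.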

[10] = NCI Yeast Anticancer Drug Screen. Data for the cln2 rad14 strain (AID 165);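 further: 0% = growth equal to vehicle treated cultures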; conditions: S. cerevisiae cln2 rad14 strain, hits give high values
Method in brief: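 Readout is yeast growth inhibition versus vehicle-treated controls, using a strain with cln2 and rad14 alterations exposed to compound.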

[11] = NCI Yeast Anticancer Drug Screen. Data for the bub3 strain (AID 167); conditions: S. cerevisiae bub3 mutant strain, hits give high values
Method in brief: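 Part of a panel of yeast mutants defective in DNA damage repair or cell cycle regulation. Each strain is grown with compound, and inhibition is calculated relative to solvent-treated cultures.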

[12] = NCI Yeast Anticancer Drug Screen. Data for the mlh1 strain (AID 171);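 further: 0% = growth of vehicle-treated control cultures of the same strain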; conditions: S. cerevisiae mlh1 strain growth inhibition, hits give high values
Method in brief: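 Measured: yeast growth. Reference: vehicle-treated controls. Organism: strain with a defined alteration affecting DNA damage repair or cell cycle control, treated with compound.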

[13] = NCI Yeast Anticancer Drug Screen. Data for the sgs1 strain (AID 173);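 further: 0% = growth of vehicle-only control cultures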; conditions: S. cerevisiae sgs1 mutant, hits give high values
Method in brief: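 Each compound was added to cultures of the altered yeast strain. Growth was recorded, and inhibition was derived by comparison with vehicle controls.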

[14] = NCI Yeast Anticancer Drug Screen. Data for the mlh1 rad18 strain (AID 175); conditions: S. cerevisiae mlh1 rad18 strain growth inhibition, hits give high values
Method in brief: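 Genetically defined yeast (DNA repair-deficient) exposed to compounds; growth inhibition determined relative to vehicle.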

[15] = NCI Yeast Anticancer Drug Screen. Data for the rad18 strain (AID 177); conditions: S. cerevisiae rad18 mutant growth inhibition, hits give high values
Method in brief: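 Vehicle-treated cultures served as the baseline for scoring compound-induced growth inhibition in DNA-repair-mutant yeast.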

[16] = NCI Yeast Anticancer Drug Screen. Data for the wt2 strain (AID 169);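 further: 0% = growth of vehicle-treated yeast cultures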; conditions: S. cerevisiae wt2 strain growth inhibition, hits give high values
Method in brief: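 Against vehicle-treated controls, the growth of yeast exposed to each compound was compared, and the inhibition was recorded.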

[17] = at 5.0 µM (retest, dose inferred, filed as 0.5)
[18] = at 50.0 µM (retest, dose inferred, filed as 5.0)

O=[N+]([O-])c1ccc2nc3ccccc3cc2c1
growth inhibition ([1]; at 1.2 µM): 3%
growth inhibition ([1]; at 3.7 µM): 13%
growth inhibition ([1]; at 11.0 µM): 35%
growth inhibition ([1]; at 33.0 µM): 74% (active)
growth inhibition ([1]; at 100.0 µM): 96% (active)
growth inhibition ([2]; at 1.2 µM): -5%
growth inhibition ([2]; at 3.7 µM): -4%
growth inhibition ([2]; at 11.0 µM): -7%
growth inhibition ([2]; at 33.0 µM): 21%
growth inhibition ([2]; at 100.0 µM): 81% (active)
growth inhibition ([3]; at 1.2 µM): 22%
growth inhibition ([3]; at 3.7 µM): 63%
growth inhibition ([3]; at 11.0 µM): 85% (active)
growth inhibition ([3]; at 33.0 µM): 90% (active)
growth inhibition ([3]; at 100.0 µM): 96% (active)
growth inhibition ([4]; at 1.2 µM): -1%
growth inhibition ([4]; at 3.7 µM): -5%
growth inhibition ([4]; at 11.0 µM): -1%
growth inhibition ([4]; at 33.0 µM): 29%
growth inhibition ([4]; at 100.0 µM): 86% (active)
growth inhibition ([5]; at 1.2 µM): 1%
growth inhibition ([5]; at 3.7 µM): 22%
growth inhibition [5, 17]: -16%
growth inhibition ([5]; at 11.0 µM): 59%
growth inhibition ([5]; at 33.0 µM): 89% (active)
growth inhibition [5, 18]: 92% (active)
growth inhibition ([5]; at 50.0 µM): 87% (active)
growth inhibition ([5]; at 100.0 µM): 95% (active)
growth inhibition ([6]; at 1.2 µM): -2%
growth inhibition ([6]; at 3.7 µM): 1%
growth inhibition [6, 17]: -37%
growth inhibition ([6]; at 11.0 µM): 8%
growth inhibition ([6]; at 33.0 µM): 27%
growth inhibition [6, 18]: 85% (active)
growth inhibition ([6]; at 50.0 µM): 55.5%
growth inhibition ([6]; at 100.0 µM): 84% (active)
growth inhibition ([7]; at 1.2 µM): 0%
growth inhibition ([7]; at 3.7 µM): 9%
growth inhibition ([7]; at 11.0 µM): 20%
growth inhibition ([7]; at 33.0 µM): 45%
growth inhibition ([7]; at 100.0 µM): 91% (active)
growth inhibition [8, 17]: -40%
growth inhibition [8, 18]: 89% (active)
growth inhibition ([8]; at 50.0 µM): 68.2%
growth inhibition ([9]; at 1.2 µM): -6%
growth inhibition ([9]; at 3.7 µM): -2%
growth inhibition ([9]; at 11.0 µM): 5%
growth inhibition ([9]; at 33.0 µM): 18%
growth inhibition ([9]; at 100.0 µM): 54%
growth inhibition [10, 17]: -59%
growth inhibition [10, 18]: 16%
growth inhibition ([10]; at 50.0 µM): 0.1%
growth inhibition ([11]; at 1.2 µM): -2%
growth inhibition ([11]; at 3.7 µM): -2%
growth inhibition [11, 17]: -51%
growth inhibition ([11]; at 11.0 µM): 14%
growth inhibition ([11]; at 33.0 µM): 39%
growth inhibition [11, 18]: 91% (active)
growth inhibition ([11]; at 50.0 µM): 69%
growth inhibition ([11]; at 100.0 µM): 94% (active)
growth inhibition ([12]; at 1.2 µM): 7%
growth inhibition ([12]; at 3.7 µM): 0%
growth inhibition ([12]; at 11.0 µM): 14%
growth inhibition ([12]; at 33.0 µM): 51%
growth inhibition ([12]; at 100.0 µM): 96% (active)
growth inhibition ([13]; at 1.2 µM): -2%
growth inhibition ([13]; at 3.7 µM): 13%
growth inhibition ([13]; at 11.0 µM): 36%
growth inhibition ([13]; at 33.0 µM): 80% (active)
growth inhibition ([13]; at 100.0 µM): 97% (active)
growth inhibition [14, 17]: -71%
growth inhibition [14, 18]: 90% (active)
growth inhibition ([14]; at 50.0 µM): 89.1% (active)
growth inhibition ([15]; at 1.2 µM): 14%
growth inhibition ([15]; at 3.7 µM): 32%
growth inhibition ([15]; at 11.0 µM): 67%
growth inhibition ([15]; at 33.0 µM): 87% (active)
growth inhibition ([15]; at 100.0 µM): 96% (active)

CNC1C(OC2C(OC3C(O)C(O)C(N=C(N)N)C(O)C3N=C(N)N)OC(C)C2(O)CO)OC(CO)C(O)C1O (stereo unspecified)
growth inhibition ([1]; at 1.2 µM): -3%
growth inhibition ([1]; at 3.7 µM): 1%
growth inhibition ([1]; at 11.0 µM): 2%
growth inhibition ([1]; at 33.0 µM): 28%
growth inhibition ([1]; at 100.0 µM): -7%
growth inhibition ([2]; at 1.2 µM): 4%
growth inhibition ([2]; at 3.7 µM): -4%
growth inhibition ([2]; at 11.0 µM): -4%
growth inhibition ([2]; at 33.0 µM): 10%
growth inhibition ([2]; at 100.0 µM): -4%
growth inhibition ([3]; at 1.2 µM): -2%
growth inhibition ([3]; at 3.7 µM): 4%
growth inhibition ([3]; at 11.0 µM): -2%
growth inhibition ([3]; at 33.0 µM): -3%
growth inhibition ([3]; at 100.0 µM): -10%
growth inhibition ([4]; at 1.2 µM): 0%
growth inhibition ([4]; at 3.7 µM): 7%
growth inhibition ([4]; at 11.0 µM): -6%
growth inhibition ([4]; at 33.0 µM): 17%
growth inhibition ([4]; at 100.0 µM): -9%
growth inhibition ([5]; at 1.2 µM): -2%
growth inhibition ([5]; at 3.7 µM): 7%
growth inhibition [5, 17]: -19%
growth inhibition ([5]; at 11.0 µM): 4%
growth inhibition ([5]; at 33.0 µM): 31%
growth inhibition [5, 18]: -6%
growth inhibition ([5]; at 50.0 µM): 91.3% (active)
growth inhibition ([5]; at 100.0 µM): -11%
growth inhibition ([6]; at 1.2 µM): -2%
growth inhibition ([6]; at 3.7 µM): -1%
growth inhibition [6, 17]: -15%
growth inhibition ([6]; at 11.0 µM): -3%
growth inhibition ([6]; at 33.0 µM): 10%
growth inhibition [6, 18]: 19%
growth inhibition ([6]; at 50.0 µM): 93.5% (active)
growth inhibition ([6]; at 100.0 µM): -3%
growth inhibition [8, 17]: 19%
growth inhibition [8, 18]: -6%
growth inhibition ([8]; at 50.0 µM): 91.8% (active)
growth inhibition ([9]; at 1.2 µM): -7%
growth inhibition ([9]; at 3.7 µM): -6%
growth inhibition ([9]; at 11.0 µM): -2%
growth inhibition ([9]; at 33.0 µM): 16%
growth inhibition ([9]; at 100.0 µM): -12%
growth inhibition [10, 17]: 11%
growth inhibition [10, 18]: 59%
growth inhibition ([10]; at 50.0 µM): 81.8% (active)
growth inhibition ([11]; at 1.2 µM): -2%
growth inhibition ([11]; at 3.7 µM): -1%
growth inhibition [11, 17]: 5%
growth inhibition ([11]; at 11.0 µM): 12%
growth inhibition ([11]; at 33.0 µM): 45%
growth inhibition [11, 18]: 2%
growth inhibition ([11]; at 50.0 µM): 93.5% (active)
growth inhibition ([11]; at 100.0 µM): -9%
growth inhibition ([16]; at 1.2 µM): -3%
growth inhibition ([16]; at 3.7 µM): 0%
growth inhibition ([16]; at 11.0 µM): -1%
growth inhibition ([16]; at 33.0 µM): 34%
growth inhibition ([16]; at 100.0 µM): -6%
growth inhibition ([12]; at 1.2 µM): -2%
growth inhibition ([12]; at 3.7 µM): -4%
growth inhibition ([12]; at 11.0 µM): 2%
growth inhibition ([12]; at 33.0 µM): 11%
growth inhibition ([12]; at 100.0 µM): 10%
growth inhibition ([13]; at 1.2 µM): -1%
growth inhibition ([13]; at 3.7 µM): 1%
growth inhibition ([13]; at 11.0 µM): 2%
growth inhibition ([13]; at 33.0 µM): 35%
growth inhibition ([13]; at 100.0 µM): 46%
growth inhibition [14, 17]: 12%
growth inhibition [14, 18]: 7%
growth inhibition ([14]; at 50.0 µM): 93.1% (active)
